# Reference: ChEMBL document CHEMBL3988442, “University of Dundee, Small-Polar-MMV Screening Library” (2021)
# Out of some 53,000 compounds screened, about 900 (1.7%) showed an effect of 50% or more. Many of the other results were omitted from the sample, so strong results are more common in it than they were.
# Test system: Mycobacterium tuberculosis
# Assay: Cornell - Phenotypic assay to identify agents that inhibit growth of Mycobacterium tuberculosis
# Format: functional
# Parameters: scale not given: direction of the effect not stated beside the values
# Settings: 10 mM as filed; unlikely as a test dose
row,SMILES,Percent Effect [%]
1,Cn1nc(C2CN(S(C)(=O)=O)C2)c2nccnc21,-1.799
2,Oc1ccc(N2CCN(Cc3cc4c(cc3Br)OCCO4)CC2)cc1,104.9
3,CN(C)CC(=O)N1CCN(C(=O)c2cccc3[nH]ncc23)CC1,11.64
4,O=c1[nH]c(CCN2CCN(CC(F)(F)F)CC2)nc2ccccc12,106.7
5,Cc1cc(N(C)CC2COc3ccccc3O2)nc(N)n1 (centres undefined),18.45
6,Cc1cc(C)n(C2CCN(Cc3nc4ccccc4n3C)CC2)n1,18.24
7,COC1(CNC(=O)CCCc2ccccc2)CCSC1 (centres undefined),-5.448
8,Cc1cc(-c2cnc(NC3CCCC3)nc2-c2ccoc2)on1,81.21
9,Cc1nn2c(N3CCC(O)C3)cc(-c3ccccc3)nc2c1C (centres undefined),16.78
10,Cc1nn(C)c(C)c1S(=O)(=O)NCCn1ccc(-c2cccs2)n1,-2.587
11,NC(=O)c1ccc(NC(=O)Cn2cc(I)cn2)cc1,12.21
12,CCN1Cc2cc(OC)ccc2N(CC(C)(C)O)CCC1=O,-17.4
13,Cc1cnc(C(=O)N2CCC3(CCN3Cc3ccc(F)cc3)C2)cn1.O=C(O)C(F)(F)F (centres undefined),-0.7224
14,CN(C)C(=O)[C@@H]1CCO[C@@H]2CCN(Cc3ccc4c(c3)OCO4)C[C@@H]21.O=C(O)C(F)(F)F,-46.82
15,O=C(c1nnn(-c2ccc(C(F)(F)F)cc2)n1)N1CCC(O)CC1,42.24
16,COc1cccc(NC(=O)NCC2CCCN(C3CCOCC3)C2)c1 (centres undefined),-9.956
17,NC(=O)CSCC(=O)NCC1CCCC1,-10.13
18,Cn1ncc2c1CN(Cc1ccc(F)cc1)CC2COCC1CC1.O=C(O)C(F)(F)F.O=C(O)C(F)(F)F (centres undefined),-21.09
19,COCC1CCN(C(=O)c2cn(Cc3ccccc3F)nn2)CC1,25.9
20,CCN(Cc1cccc(Cl)c1)Cc1ncc(C(C)(C)C)o1,0.2424
21,Cc1ncccc1CNCC1CCN(CC(C)O)CC1 (centres undefined),-13.7
22,Cn1cc(NS(=O)(=O)c2ccc(OC(F)(F)F)cc2)ccc1=O,-35.35
23,O=S(=O)(c1cccnc1)N1CCCCC1CCN1CCOCC1 (centres undefined),-15.47
24,Cc1noc(C)c1CNC(=O)Nc1ccc(N2CCOC(C)C2)cc1 (centres undefined),103.9
25,CSCC(CCO)Nc1nc(C(F)F)nc2ccccc12 (centres undefined),41.07

row,SMILES,Percent Effect [%]
1,Cc1nccn1CCCn1cncc1-c1ccc2c(c1)CC(C)N2C.Cl (centres undefined),20.63
2,CN(C)[C@H]1CCCCN(C(=O)c2cccc(N3CCS(=O)(=O)CC3)c2)C1,-27.17
3,O=C(Nc1ccccc1-c1cccs1)N1CCN(CC(F)F)CC1,-4.883
4,Fc1ccc(C(NCc2nnc(C3CC3)o2)C2CCC2)cc1 (centres undefined),14.86
5,C1CC(CN2C[C@H]3CC[C@@H]2CN(Cc2nnc(C4CC4)o2)C3)C1,14.78
6,Cc1cnn(CC(C)NCc2nc(-c3ccoc3)no2)c1 (centres undefined),-18.82
7,O=S(=O)(Nc1cnc(N2CCCC2)nc1)c1ccc(OC(F)(F)F)cc1,94.98
8,O=C(O)c1csc(S(=O)(=O)Nc2c(F)cccc2-n2cccn2)c1,-80.25
9,CCOCCNC1(c2ccc(Cl)cc2)CCOCC1,-7.005
10,COc1ccc(OCc2cc(C(=O)N3CCCCO3)n[nH]2)c(Cl)c1,106.4
11,COc1ccc(CNC(=O)C(NC(=O)Cc2ccccc2)C(C)C)cn1 (centres undefined),-38.43
12,CS(=O)(=O)N1CCCC(c2cccc(-c3ccccc3F)n2)C1 (centres undefined),29.33
13,Cc1ccc(S(=O)(=O)Nc2cccnc2O)cc1C,-38.51
14,CNc1oc(-c2ccc(OC)c(S(=O)(=O)N3CCCC3)c2)nc1C#N,17.45
15,NC(=O)CN1CC(c2nc(C3CC3)no2)C1.O=C(O)C(=O)O,-1.644
16,Cc1ccc(CC(=O)NC(C)C(=O)N2CCS(=O)(=O)CC2)s1 (centres undefined),63.58
17,O=C1CCC(=O)N1c1nn(Cc2ccc(F)cc2)cc1Cl,-47.77
18,Cc1[nH]ncc1CCCNC(=O)Nc1ccc(F)cc1,-28.46
19,CC(C)C(NC(=O)c1cnc(N2CCOCC2)nc1)c1cccs1 (centres undefined),69.04
20,c1cc(CN2CCC(Cc3noc(C4CC4)n3)CC2)c2c(c1)OCO2,11.43
21,Cc1ccc([C@]2(O)CC[C@H]3CN(Cc4ccccc4F)C[C@H]32)nc1.O=C(O)CC(O)(CC(=O)O)C(=O)O,8.735
22,CN(C)CC1CN(c2cnc3ccccc3n2)CCO1 (centres undefined),-10.68
23,Fc1cc(Oc2ccc(C(F)(F)F)cn2)cc(F)c1CN1CCCC1,17.52
24,O=C(c1ccncc1)N1CCCC(C2=Nc3ccccc3S(=O)(=O)N2)C1 (centres undefined),43.45
25,CNC(=O)COc1ccc(CNCc2c(C)nn(C)c2N(C)C)cc1,-6.953

row,SMILES,Percent Effect [%]
1,CN1CCN(c2nc(-c3cnn(C)c3)cs2)CC1,19.22
2,CN(C)C(=O)C1CCC2(CCN(C(=O)Nc3ccccc3)CC2)O1 (centres undefined),2.965
3,Cc1ccc([C@]2(O)CC[C@H]3CN(Cc4cc(C)c(O)c(C)c4)C[C@H]32)nc1.O=C(O)CC(O)(CC(=O)O)C(=O)O,50.31
4,CCn1cc(NC(=O)NC(CO)Cc2c[nH]c3ccccc23)cn1 (centres undefined),-8.114
5,COc1ccc(C(=O)N2CC(=O)N(C3CCC3)CC(O)C2)cc1OC (centres undefined),-13.29
6,CC(C)CN1C[C@H](COCc2ccccc2)Oc2ncccc2C1=O,-10.08
7,CNC(C)Cc1ccccc1Sc1ccc(O)cc1.Cl (centres undefined),105.4
8,CN1CC(=O)N(c2ccsc2)CC12CCN(S(=O)(=O)C1CC1)C2.O=C(O)C(F)(F)F (centres undefined),6.764
9,Cn1ncc2c(N3CCN(CCO)CC3)nc(C3CCCC3)nc21,32.14
10,Cl.c1csc(-c2noc(C3CCCNC3)n2)c1 (centres undefined),9.745
11,COc1ccc(NC(=O)NCC(C)N2CCc3ccccc32)cc1 (centres undefined),13.58
12,CCCc1cc(CNC2CCN(c3cc(C(C)C)nc(C)n3)CC2)on1,-3.278
13,CCc1cc(=O)[nH]c2nnc(SCC(=O)OC)n12,-7.031
14,CCS(=O)(=O)CC(=O)Nc1cc(-c2cccc(F)c2F)n[nH]1,15.94
15,COCc1cc(N2CCN(C3CCCCC3)CC2)n2nccc2n1,6.435
16,CC(C)S(=O)(=O)CC(=O)NCC(Cc1ccc(F)cc1)C(N)=O (centres undefined),7.629
17,CCC(=O)N1CCC(c2ncc3c(n2)CCNC3)CC1,-31.27
18,CC(C(N)=O)n1nc(-c2cccs2)cc(N)c1=O (centres undefined),-30.4
19,CCNc1ncc(C(=O)NCc2ccc(F)c(C(F)(F)F)c2)cn1,-33.7
20,Cc1n[nH]c(C)c1-c1nccnc1CC1CCN(C(C)C)CC1,-33.1
21,CCn1cnnc1CNC(=O)N1CCN(c2cccs2)CC1,-10.74
22,CCNC(=O)N1CCc2ccc(NC(=O)C(C)c3ccsc3)cc21 (centres undefined),-7.199
23,CCCNc1ccc(C(=O)NCCc2cccc(Cl)c2)cn1,-5.958
24,COCCn1ccc2c(NC(=O)c3n[nH]c4c3CCC4)cccc21,61.23
25,Cc1cc(NC(=O)CN2CCN(C3CCCC3)C(=O)C2)nn1C,12.31

row,SMILES,Percent Effect [%]
1,Fc1ccc(N2CCC3(CC2)CC(OCc2cccnc2)CO3)cc1.O=C(O)C(F)(F)F (centres undefined),62.76
2,COc1c(C2CCCN2Cc2nc(C3CC3)no2)c(C)nn1C (centres undefined),-19.26
3,CN1CCN(C(=O)CCn2ncc3ccccc32)CC(C(N)=O)C1 (centres undefined),40.84
4,Cc1cnn(CCNCc2ccc(OCc3cccnc3)cc2)c1,-17.94
5,Cc1nn(C)cc1CN1CCN(CC2(c3ccccc3)CC2)CC1,18.35
6,Cc1ccc(CN2CCc3onc(C(=O)Nc4cccnc4)c3C2)o1.O=C(O)C(F)(F)F.O=C(O)C(F)(F)F,61.31
7,COc1ccc(-c2noc(CN3CC(n4cc(C)cn4)C3)n2)cc1,22.62
8,Cc1cc(C)n(C2CCN(c3ncnc4sc5c(c34)CCNC5)C2)n1 (centres undefined),11.06
9,COCCN1CC2(CCN(C(=O)c3ccno3)CC2)c2ccccc21.O=C(O)C(F)(F)F,-25.4
10,Cc1nc(-c2cccc(N3CCC(N4CCCC4)CC3)c2)cs1,50.87
11,Cc1noc(C)c1CNCc1nn(-c2ccccc2)c2c1CCC2,-25.17
12,Cc1cc(N2CCCC(c3[nH]ncc3Cc3ccccc3)C2)nc(N)n1 (centres undefined),13.81
13,COc1cccc(CN2CCC(CO)(Cc3ccc(Cl)cc3)CC2)c1O,91.19
14,Cc1nc(C)c(C(=O)N2CCCC2c2nnc3n2CCCCC3)s1 (centres undefined),13.16
15,COC(=O)c1sccc1S(=O)(=O)N1CCC(Oc2cccnn2)CC1,10.5
16,CCc1nnc(Nc2cc(C)nc(C3CN(C(=O)C(C)C)CCO3)c2)s1 (centres undefined),1.783
17,CCN(C(=O)CCc1ccc2[nH]ccc2c1)C1CC(=O)NC1=O (centres undefined),14.54
18,Cc1ncc2c(n1)C1(CCN(C(=O)C3CC3)CC1)OCC2.Cl,55.8
19,Cc1ccccc1S(=O)(=O)N[C@@H]1CC[C@@H](N2CCNC(=O)C2)[C@@H]1O,54.18
20,COc1ccccc1Oc1cncc(C2CCCN(C)C2)n1 (centres undefined),10.25
21,CC(=O)c1ccc(NC(=O)NCc2cccc(N(C)C)n2)cc1C,76.43
22,O=C(c1cnccn1)N1CC(S(=O)(=O)c2ccc(Cl)cc2)C1,17.17
23,Cl.O=C(c1ccnc(C2CCNCC2)c1)N1CCCC1,-26.15
24,CC(C)[C@H]1CN(Cc2ccncc2)C[C@@H]1NC(=O)C1(C#N)CCOCC1,8.101
